In the library only some 1.5% were active in any assay of this set; here they are far more common.
SSB-PriA inh: K. pneumoniae PriA-SSBct interaction inhibition; AlphaScreen SSBct-PriA binding, biotinylated peptide; inhibition, % at 33 µM; 430,000 tested, 0.6% active; AID 1272365; in the data active means inhibition mostly above about 37%, no sharp cut-off; inactive means mostly below about 20%
BH1578 lux ind: quorum light induction in luxS cqsA deficient V. cholerae. V. cholerae BH1578 lux reporter, luminescence, 6 h. activation, % at 18.7 µM. AID 588436. 350,000 tested, 0.16% active; in the data active means activation mostly above about 9.7%, no sharp cut-off
DUSP3 inh: blocks human VHR1 dual specificity phosphatase; inhibition, % at 13.3 µM; 290,000 tested, 0.52% active; P51452; recombinant VHR phosphatase, pNPP absorbance; in the data active means inhibition above about 50%
CCHF vOTU inh: CCHFV vOTU protease inhibition; 370,000 tested, 0.55% active; Pep-AMC fluorescence; inhibition, % at 11.5 µM; AID 651958; in the data active means inhibition above about 30%
TcdB inh: inhibitors of Clostridioides difficile toxin B glycohydrolase; TcdB glycohydrolase enzymatic assay, plate reader; inhibition, % at 9.99 µM; 350,000 tested, 0.24% active; in the data active means inhibition above about 10%
PrPC surface inh: reduces human prion protein on the cell surface; cell surface PrPC, TR-FRET read-out; inhibition, % at 13.8 µM; 370,000 tested, 0.43% active; in the data active means inhibition above about 24%
Hits are given with their value; . = inactive; / = no result shown; ! = not active in a repeat.

SMILES	SSB-PriA inh	BH1578 lux ind	DUSP3 inh	CCHF vOTU inh	TcdB inh	PrPC surface inh
Oc1c(Cl)cc(CN2CCOCC2)c2cccnc12	114.8	.	/	.	.	.
CC(C)CC(=O)N1CCN(Cc2ccc(Br)cc2)CC1	.	.	.	.	11	.
C[C@@H](C(=O)Nc1nc(-c2ccccn2)cs1)N1C(=O)C2CCCCC2C1=O (some centres undefined)	81	.	.	.	/	.
O=C1NCCN1C(=O)N(Cc1ccsc1)C1CC1	.	/	/	/	/	/
CN1CCCC1CCNC1C2CC3CC(C2)CC1C3 (centres undefined)	40.9	.	.	.	/	.
Nc1nn(S(=O)(=O)c2cccc3nsnc23)cc1-c1ccc(Br)cc1	41.9	.	.	.	/	.
O=C1OCC(=C(O)c2ccc(Cl)cc2)C1=O	.	/	/	/	/	/
COc1cccc(N2C[C@H](CNC(=O)c3ccccc3C)OC2=O)c1	.	/	/	/	/	/
CCCN(CCC)CCCNC(=O)c1cn(-c2ccc(OC)cc2)c(=O)c2ccccc12	.	.	53	.	.	.
CCCCCn1c(SCc2nc(-c3cccs3)no2)nc2ccccc2c1=O	.	/	/	/	/	/
CC(=O)c1cccc(-c2ccc3c(=O)[nH]c(Nc4ccccc4)cc3c2)c1	.	.	/	104	.	.
O=c1oc(-c2ccccc2)nc2sc3c(c12)CCC3	.	.	.	.	.	.
COCc1ccc(O)c2ncccc12	94	.	.	.	/	.
O=C(Cc1ccccc1Cl)NCCn1nc(C2CC2)n(-c2ccccc2)c1=O	.	/	/	/	/	/
COc1ccccc1-c1nc(C#N)c(N2CCN(Cc3ccccc3)CC2)o1	40.8	.	.	.	/	.
CCNC(=O)N1c2ccc(OCC)cc2C(C)=CC1(C)C	.	.	.	.	/	.
CN(C)CCNc1cccc2sc3ccc(O)cc3c(=O)c12	/	/	/	.	39.0	.
CCCCc1[nH]c(=O)c(C#N)c2c1CCCC2	.	.	.	.	/	.
COc1cc2c(=O)n(CC3CCCO3)c(=O)n(CC(=O)Nc3ccc(F)cc3F)c2cc1OC (centres undefined)	104.2	.	.	.	.	.
N#Cc1nc(-c2ccccc2Cl)oc1N1CCCCC1	48.2	.	.	.	/	.
O=C(N/N=C\c1c[nH]c2ccccc12)c1ccccc1	.	/	/	/	/	/
C[C@H]1CN([C@@H](C)CO)C(=O)c2c(c3ccccc3n2C)-c2ccccc2CO[C@H]1CN(C)C	/	/	/	/	11.2	/
CCCC(=O)Nc1ccc2c(c1)C(=O)Nc1cc(Cl)ccc1O2	.	/	/	/	/	/
O=C(O)c1cc2c(cn1)[nH]c1ccccc12	80.5	.	.	.	.	.
Cc1ccc2nc(N3CCN(CCO)CC3)nc(-c3ccccc3)c2c1	38.0!	.	.	.	.	.
SMILES	SSB-PriA inh	BH1578 lux ind	DUSP3 inh	CCHF vOTU inh	TcdB inh	PrPC surface inh
NC(=S)NN=Cc1nccc2ccccc12	78.0	.	/	.	.	.
CCOC(=O)CNC(=O)c1c(C(F)(F)F)nn(C2CCCC2)c1C	.	/	/	/	/	/
COC(=O)C1CCN(C2=C(NS(=O)(=O)c3ccc(Cl)cc3)C(=O)c3ccccc3C2=O)CC1	72.6	.	.	.	.	.
CC(C)Cc1nnc(NC(=O)c2cc(S(=O)(=O)N(C)C)ccc2N2CCCC2)s1	.	.	.	.	.	.
O=c1[nH]c(SCc2cccc([N+](=O)[O-])c2)nc2c1cnn2-c1ccc(Cl)cc1	.	/	/	/	/	/
O=C(c1ccccc1)c1ccc(OCC(O)CNc2ccc(F)cc2)cc1 (centres undefined)	57.0	/	/	/	/	/
Cc1ccc(-c2cn(S(=O)(=O)c3cccc4nsnc34)nc2N)cc1	.	.	.	.	/	.
C/C(=N\NC(=O)c1cc(-c2ccc(Cl)cc2Cl)n[nH]1)c1ccc([N+](=O)[O-])cc1	.	/	/	/	/	/
COc1cccc(C2CC(c3cccs3)=NN2C(=O)CSC2=NN3CCCC(=O)N=C3S2)c1OC (centres undefined)	.	.	53.3	.	.	.
COc1ccc2nc(N3CCN(C(=O)c4cc(C)on4)CC3)sc2c1	.	/	/	/	/	/
COc1cc(C=NNC(=O)CCN2CCCCC2)ccc1O	.	/	/	/	/	/
CC1Oc2ccccc2N(CC(=O)Nc2nc(-c3ccccn3)cs2)C1=O (centres undefined)	58	/	/	/	/	/
CCN1c2ccccc2NC2N=C(OC)C(c3ccccc3)C21 (centres undefined)	54	.	.	/	/	/
CCN(C(=O)COC(=O)c1cccnc1SC)C1CCCCC1	.	.	/	.	15	.
CC(C)(C)OC(=O)NCCCCCNC(=O)c1nc[nH]c1C(=O)NCc1ccc(CNC(=O)OC(C)(C)C)cc1	.	.	/	.	.	24.6
CSC1SCC2C(=O)N(C)C(C(C)C)C(=O)OCC(NC(=O)c3cnc4ccccc4n3)C(=O)NC(C)C(=O)N(C)C1C(=O)N(C)C(C(C)C)C(=O)OCC(NC(=O)c1cnc3ccccc3n1)C(=O)NC(C)C(=O)N2C (centres undefined)	.	.	/	.	.	26
Cc1cc(C(=O)NNC(=O)COc2ccccc2Cl)n[nH]1	.	.	51	.	.	.
CN(C(=O)COC(=O)CNC(=O)c1ccccc1Cl)c1ccccc1	.	.	.	.	14.9	.
Cc1cc(C)nc(SCC(=O)NN=Cc2cccn2-c2cccc(C(F)(F)F)c2)n1	.	/	/	/	/	/
Cc1ccc(OCC(=O)OCCOc2ccc([N+](=O)[O-])cc2)cc1	.	/	/	/	/	/
Nc1ccccc1N=Nc1ccccc1N	82.9	.	.	.	.	.
Cc1nnn(-c2nonc2N)c1C(=O)NN=Cc1ccccc1O	.	/	/	/	/	/
CC1(C(=O)N2CCCc3ccccc32)Cc2ccc(Br)cc2C(=O)O1 (centres undefined)	.	/	/	/	/	/
Oc1c(Cl)c(Cl)c2ncccc2c1Cl	.	/	/	.	.	.
O=C(CN1C(=O)C2CCCCC2C1=O)Nc1nc(-c2ccccn2)cs1 (centres undefined)	81	.	.	.	/	.
SMILES	SSB-PriA inh	BH1578 lux ind	DUSP3 inh	CCHF vOTU inh	TcdB inh	PrPC surface inh
O=C1NCCN1C(=O)N1CCC2(CC1)OCCS2	.	/	/	/	/	/
CNc1c(C(C)(C)C)cc(C(C)(C)C)cc1C(C)(C)C	.	/	/	/	/	/
COc1cc(/C=N\Nc2nc3ccccc3[nH]2)cc(OC)c1OC	/	.	.	.	/	.
O=c1c(Br)ccc(Br)cc1Br	.	.	/	.	.	88
N#Cc1nc(Cc2ccccc2)oc1N1CCN(c2ccccc2)CC1	45	.	.	.	.	.
COc1ccc(C(=O)Nc2ccc3c(c2)C(=O)N(C)[C@@H]2CC[C@H](CC(=O)NCC4CC4)O[C@@H]2CO3)cc1	/	/	/	/	14.9	/
COc1ccc(C2=NS(=O)(=O)N(C)C(C(=O)Nc3ccc(C)cc3)=C2)cc1	.	.	.	.	.	.
O=C(NC1CCCC1)c1cc(COc2ccc3ncccc3c2)on1	.	.	.	/	/	/
CCc1ccc(NSc2ccccc2[N+](=O)[O-])cc1	64.7	.	.	.	.	.
Cn1cccc1/C=N/NC(=O)Cc1ccccc1	.	.	.	.	.	.
Cc1cc(C(=O)NCCn2nc(C3CC3)n(-c3ccccc3)c2=O)c(C)o1	.	/	/	/	/	/
O=C(NCc1ccco1)c1csc(-c2cnccn2)n1	.	/	/	/	/	/
O=C(Nc1nc(-c2ccc3c(c2)OCCO3)cs1)C1CCCN1S(=O)(=O)c1cccs1 (centres undefined)	.	/	/	/	/	/
CN1c2ccccc2N(C)C1(C)c1ccccc1	41.9	.	.	.	.	.
Nc1nc(Cl)cc(NCCc2ccc(O)cc2)n1	.	.	.	.	14	.
CCOC(=O)c1c(C)n(Cc2ccccc2)c2ccc(OCC(O)Cn3nc(C)cc3C)cc12 (centres undefined)	.	.	.	.	/	.
Cc1csc(NC(=O)CSc2ccc(-c3ccccn3)nn2)n1	63	.	.	.	.	.

Screening results: PubChem, several laboratories
